Bioassay records as filed in PubChem.
Shown are actives, neighbours in structure and some others; about 18% of the full set was active somewhere.
TDP1 cell noCPT = qHTS for Inhibitors of human tyrosyl-DNA phosphodiesterase 1 (TDP1): qHTS in cells in absence of CPT. actives 15% (n = 420,000). Potency, µM (doses to about 46.2 µM), actives largely listed as inhibitors. DT40 Tdp1-/- hTDP1 cells, no CPT, ATP luminescence, 48 h; note: nearly all actives have a fitted effect of over 55% in size
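Cells were dispensed at 400 per well, compounds added by pin tool, plates incubated ≥48 hr at 37 °C, then CellTiter-Glo added for 30 min at room temperature before luminescence reading. Line: DT40 Tdp1-/- complemented with hTDP1; camptothecin omitted.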
DT40 TDP1 CPT = DT40-hTDP1 cell growth loss with CPT; chicken DT40 Tdp1-/-;hTDP1 cells + 20 nM CPT, ATP luminescence, 48 h; actives 12% (n = 420,000); AID 686979; Potency, µM (doses to about 46.2 µM), usual class: inhibitors; note: nearly all actives have a fitted effect of over 55% in size
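Chicken DT40 Tdp1-/- cells stably complemented with human TDP1 were seeded at 400 cells/well in medium containing 20 nM camptothecin, exposed to pin-transferred compounds, and grown at 37 °C for at least 48 hr. Viability was read as ATP luminescence.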
IL1B secr inh = inflammasome signaling inhibition, IL-1 beta readout | AID 743279 | activity change, % at 57.5 µM | actives 4.7% (n = 360,000) | THP-1 LPS/ATP IL-1B secretion, AlphaLISA, 16 h; stronger effect = lower value; in the data active = activity change below about -50%; inconclusive = mostly about -30% to -49%
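THP-1 cells pretreated 1 hr with compounds (up to 57.5 uM final), then stimulated with LPS (250 ng/mL final) plus ATP (1.25 mM final); secreted IL-1B measured by AlphaLISA after 16 hr, decreased signal indicating inhibition.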
Six1-Eya2 inh = Six1/Eya2 interaction inhibition | Q15475+O00167 | AlphaScreen GST-Six1/His-Eya2 binding, biochemical; stronger effect = lower value | activity change, % (test concentration not listed) | actives 0.56% (n = 360,000) | AID 651725; in the data active = activity change below about -65%; inconclusive = mostly about -30% to -63%
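GST-Six1 + His-Eya2 (5X stock: 250/500 nM); Tris pH 8.0, 300 mM NaCl, 0.05% BSA, 0.02% Tween 20; GSH donor/Ni acceptor beads; 1 h 37 °C dark; AlphaScreen readout.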
CtBP-E1A blk = inhibitors of CtBP/E1A interaction; AID 651724; actives 0.49% (n = 340,000); activity change, % (no concentration beside the values); AlphaScreen GST-E1A/His-CtBP binding, 1536-well; stronger effect = lower value; in the data active = activity change below about -65%; inconclusive = mostly about -30% to -63%
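Steps: dispense buffer (Tris pH 8.0, NaCl 300 mM, TCEP 1 mM, BSA, Tween 20); add 5X protein mix (GST-E1A, His-CtBP, 125 nM each); pin 23 nL compound; 2 h at 37 °C, dark; add 5X beads (50 ug/mL); 1 h; read.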
TDP1 block = inhibitors of human tyrosyl-DNA phosphodiesterase TDP1 | Q9NUW8 | recombinant TDP1, AlphaScreen DNA substrate cleavage | Potency, µM (highest dose often 130 µM), usual class: inhibitors | actives 0.28% (n = 350,000) | AID 485290; note: nearly all actives have a fitted effect of over 40% in size
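Recombinant E. coli-expressed Tdp1 (1 nM) preincubated with compound 15 min at RT, then 5'-biotin/3'-phosphotyrosine-FITC DNA substrate (15 nM) added for 5 min. AlphaScreen beads (10 ug/ml) added, 10 min RT; tyrosine-FITC cleavage read as signal loss.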
Each line names hits and unclear results; the compound was inactive in the other large screens. Unless noted, calls come from the whole dose curve; as a rule, active = well fitted curve in the direction sought with a large enough effect; inconclusive = small, poorly fitted or top-dose-only effect, or another doubt; inactive = no such curve, though single readings can be large; an effect the other way counts as inactive or inconclusive.

CSCCC(NS(=O)(=O)c1ccccc1)C(=O)OC(C)C(=O)Nc1ccc(Cl)cn1 (configuration not stated)	none
CC(C)c1ccc(NC(=S)NCCc2c[nH]c3ccccc23)cc1	TDP1 cell noCPT 25.9µM, DT40 TDP1 CPT inconclusive, IL1B secr inh -52.8
COc1ccc(NC(=O)CSc2ncccc2C(=O)OC(C)C)cc1OC	TDP1 cell noCPT 12µM, DT40 TDP1 CPT 12µM
COc1cc(OC)cc(N2C(=O)N(Cc3ccc(C(C)(C)C)cc3)c3ccccc3S2(=O)=O)c1	TDP1 cell noCPT 21µM, DT40 TDP1 CPT inconclusive (no result: IL1B secr inh, Six1-Eya2 inh, CtBP-E1A blk)
CCc1ccc(CNC(=O)C2CCN(S(=O)(=O)N3CCC4(CC3)OCCO4)CC2)cc1	DT40 TDP1 CPT inconclusive (no result: CtBP-E1A blk)
COc1cc(CNC2CCCCCCC2)cc(Cl)c1OCC(N)=O	none
Cc1c(C(=O)NCC(C)(C)N2CCOCC2)cnn1-c1nccc(-c2cccs2)n1	none (no result: IL1B secr inh, Six1-Eya2 inh, CtBP-E1A blk, TDP1 block)
Cc1cc(C(=O)N2CCCC(C(=O)c3cc(F)ccc3F)C2)c(C)o1 (configuration not stated)	TDP1 cell noCPT 18µM, DT40 TDP1 CPT inconclusive
COc1cc(/C=N/NC(=O)NC2CCCCC2)ccc1O	IL1B secr inh inconclusive (no result: TDP1 block)
O=C(NC(=S)Nc1cccc(O)c1)c1ccco1	none (no result: CtBP-E1A blk)
Cc1ccc(-c2nc3ncccc3o2)cc1NC(=O)c1ccc([N+](=O)[O-])o1	TDP1 cell noCPT 16.4µM, DT40 TDP1 CPT 14.6µM, IL1B secr inh -96.7
CC(=O)Nc1ccc(NC(=O)C/C(C)=N/NC(=O)C(=O)Nc2ccc(C)c(Cl)c2)cc1	none
Cc1ccc(OCc2ccc(C(=O)Nc3cc(C)on3)o2)c([N+](=O)[O-])c1	DT40 TDP1 CPT inconclusive
CCOC(=O)C1CN(S(C)(=O)=O)c2cc(CC(=O)OC)ccc2O1 (configuration not stated)	IL1B secr inh -101 (no result: CtBP-E1A blk)
COc1ccc(/C=N/NS(=O)(=O)c2ccccc2)cc1OC	TDP1 cell noCPT 23µM, DT40 TDP1 CPT 21µM (no result: CtBP-E1A blk, TDP1 block)
Cc1cc(C(=O)N2CCCC(N3CCN(c4ccc(F)cc4)CC3)C2)c(C)o1 (configuration not stated)	TDP1 cell noCPT 18µM, DT40 TDP1 CPT 23µM
CN(C)c1ccc(-c2n(C)c3ccccc3[n+]2C)cc1	TDP1 cell noCPT 0.82µM, DT40 TDP1 CPT 1.6µM, IL1B secr inh -80
C/C(=N/NC(=S)Nc1cccc(C)c1)c1cccc([N+](=O)[O-])c1	TDP1 cell noCPT 13µM, DT40 TDP1 CPT 11.6µM (no result: CtBP-E1A blk)
O=C(Nc1ccc(F)cc1)c1sc2cc(C(F)(F)F)cnc2c1-c1cccs1	TDP1 cell noCPT 18µM, DT40 TDP1 CPT inconclusive
O=C(Nc1nc2cc3c(cc2s1)OCCO3)c1ccc([N+](=O)[O-])o1	TDP1 cell noCPT 10.3µM, DT40 TDP1 CPT 8.2µM, IL1B secr inh -86.2
CC1(C)C(CC(=O)O)CC1C(=O)O (configuration not stated)	none (no result: TDP1 block)
